Our source for the growth values is PubChem BioAssay (NCI).

About 83,000 compounds went through this panel and 20% of them were active in at least one assay; those are over-represented in the sample as a whole.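 Single-concentration screen, 48 h exposure, 96-well plates. Endpoint: percent growth. Below 10 = active.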 A number with no mark means an inactive call. The source made the active and inactive calls.

Holding throughout (test): NCI-60 one-dose screen, 48 h (100 = growth as untreated, 0 = no growth, -100 = all killed)
Holding throughout (conditions): 10 µM unless noted

The test system of assay [1] is SK-MEL-2 melanoma.
The test system of assay [2] is SN12C renal.
Assay [3] deals with UO-31 renal.
Assay [4] relates to TK-10 renal.
Assay [5] has as its system ACHN renal.
In assay [6] the test system is A498 renal.
In assay [7] the test system is CCRF-CEM leukemia.
Assay [8] has as its system MOLT-4 leukemia.
In assay [9] the test system is SR leukemia.
For assay [10], the system named is RPMI-8226 leukemia.
Assay [11] has as its system OVCAR-8 ovarian.
In assay [12] the test system is OVCAR-5 ovarian.
For assay [13], the system named is OVCAR-4 ovarian.
The subject of assay [14] is SK-OV-3 ovarian.
Assay [15] deals with IGROV1 ovarian.
Assay [16] relates to OVCAR-3 ovarian.
Assay [17] relates to HS 578T breast.
Assay [18] concerns NCI/ADR-RES ovarian.
Assay [19] relates to CAKI-1 renal.

As to `O=c1[nH]c2ccccc2cc1-c1nnc(Cc2ccccc2)o1`, the growth is 78.4% in [1]; 74% in [2]; 40% in assay [3]; 112% in assay [4]; 65.9% in [5]; 106% in [6]. The growth was 19% in [7]; 57.1% in [8]; 31.6% in assay [9]; 15.3% in assay [10]; 57.8% in assay [11]; 120% in assay [12]. Besides, the growth in assay [13] is 61.3%; in assay [14], 92.8%; in assay [15], 66%; in assay [16] it was 69.6%; in assay [17], 90.1%; in assay [18] it was 89.8%.
Regarding `COc1ccc(C(=O)c2cc(OC)c(OC)c(OC)c2)cc1/C=C/C(=O)c1ccc2c(c1)OCO2`, the growth was 22.2% in [1]; 23.8% in assay [2]; -9.84% (active) in assay [3]; 44.6% in assay [4]; -76.4% (active) in assay [5]; 71.9% in [6]. For the same molecule, the growth in [7] was -9.53% (active); in [8], 2.27% (active); in [9], -10.3% (active); in assay [10], -3.8% (active); in [11], 19.4%; in assay [12], -16.7% (active). Also, the growth is 36.6% in assay [14]; 16.9% in [15]; 1.03% (active) in [16]; 54% in [17]; 5.77% (active) in assay [18].
Take `CC(C)(C)c1ccc(S(=O)(=O)Oc2ccc3c4c(c(=O)oc3c2)CCCCC4)cc1`: the growth in assay [1] was 45%; in assay [2] it was 63.3%; in assay [3] it was 43.4%; in assay [4], 87.1%; in [5] it was 30.3%; in [6], -0.52% (active). The growth is 58.6% in assay [7]; 54.7% in assay [8]; 31.4% in assay [9]; 40.4% in [10]; 77.2% in assay [11]; 70% in [12]. The growth is 71.4% in assay [14]; 68.6% in assay [15]; 52.7% in [16]; 40% in [17]; 20.1% in assay [18].
In the case of `COc1cccc(C2CC(=O)Nc3c2c(C)nn3-c2nc3ccccc3[nH]2)c1OC` (stereo not drawn), the growth in assay [1] is 72.7%; in [2], 75.5%; in assay [3] it was 73.1%; in [5] it was 56.5%; in [19], 80.6%; in [6], -5.31% (active). Also, the growth in assay [7] is 8.46% (active); in assay [8], -31% (active); in assay [9], 33.2%; in assay [10] it was 70.4%; in [11], 55%; in assay [12] it was 114%. The growth in assay [13] is 74.4%; in [14], 79.9%; in [15], 3.88% (active); in assay [16], 74%; in assay [18], 73.2%.
Take `COc1ccc(NC(=O)CSc2nc3ccc(Cl)cc3c(=O)n2-c2ccccc2C(F)(F)F)c(OC)c1OC`: the growth in assay [1] was 53.3%; in [2], 80.1%; in assay [3], 77.6%; in [5], 61.2%; in assay [19] it was 78.4%; in assay [6], 78.3%. In addition, the growth in assay [7] was 33.7%; in assay [8], 106%; in [9], 89.6%; in assay [10] it was 83.3%; in [11], 39.3%; in assay [12], 96.9%. In addition, the growth in assay [13] was -4.33% (active); in assay [14] it was 30.2%; in assay [15], 75.3%; in assay [16] it was 82.5%; in [18], 72.4%.
For `COc1ccc(-c2cn[nH]c2-c2cc(OC)c3c(c2)OCO3)cc1`, the growth in [1] was -9.32% (active); in [2], 34%; in assay [3], 27.8%; in [5], 39.5%; in [19] it was 24.9%; in assay [6], -18.8% (active). For the same molecule, the growth in [7] is 2.12% (active); in assay [8] it was 3.98% (active); in [9] it was 5.61% (active); in assay [10], -1.3% (active); in [11], 11.7%; in assay [12], 46.1%. Besides, the growth in assay [13] is 51%; in [14] it was -1.1% (active); in assay [15] it was -17.2% (active); in [16], -12.3% (active); in assay [18], 5.12% (active).
`COc1ccc(C(=O)/C=C/c2ccc(/C=C/c3cc(OC)c(OC)c(OC)c3)cc2)cc1`: the growth is 65.1% in assay [1]; 56.7% in [2]; 40.6% in [3]; 68.1% in assay [5]; 74.4% in assay [19]; 80% in assay [6]. Also, the growth in assay [7] was 19.6%; in assay [8], 9.62% (active); in assay [9], 9.61% (active); in assay [10], -0.626% (active); in [11], 28.4%; in [12], 117%. The growth in assay [13] was 65.7%; in assay [14], 102%; in assay [15], 6.66% (active); in assay [16] it was 41.4%; in [18] it was 50%.
As for `Cc1cc(C)c(NC(=O)c2sc3nc4c(cc3c2N)CN(Cc2ccccc2)CC4)c(C)c1`, the growth in [1] was 24%; in [2] it was 23.9%; in [3], 26.5%; in assay [4], 67.6%; in assay [5], 45.7%; in [6], 1.87% (active). The growth in assay [7] is 16.6%; in [8], 25%; in assay [9], 10.1%; in assay [10], 20.9%; in [11] it was 46.6%; in assay [12] it was 57.1%. The growth in assay [13] was 31.6%; in [14] it was 23.9%; in [15] it was 24.1%; in assay [16], -3.04% (active); in assay [17], 21%; in assay [18], 18.5%.
As to `Nc1c(C(=O)Nc2ccccc2)sc2nc3c(cc12)CN(Cc1ccccc1)CC3`, the growth in [1] is 103%; in assay [2], 70.3%; in [3], 49.8%; in assay [4], 53.9%; in assay [5] it was 38.1%; in assay [6] it was 26.5%. Moreover, the growth was 98.6% in assay [7]; 92.3% in assay [8]; 55.6% in assay [9]; 74.8% in assay [11]; 78.5% in assay [12]; -14.7% (active) in [13]. For the same molecule, the growth in assay [14] is 39.2%; in assay [15], 77.9%; in [16], 56.6%; in [17], 11.1%; in [18], 71%.
Consider `CC(C)(C)OC(=O)N[C@@H](Cc1ccccc1)C(=O)N(Cc1ccccc1)C1(C(=O)NCc2ccccc2)CCN(Cc2ccccc2)CC1`, for which the growth was 55.9% in assay [1]; 19.3% in assay [2]; 15.5% in [3]; 62.3% in [4]; 40.8% in assay [5]; 8.13% (active) in assay [6]. The growth is 33.9% in [7]; 7.74% (active) in [8]; -0.167% (active) in assay [9]; 22.8% in [10]; 22.6% in assay [11]; 31.1% in [12]. For the same molecule, the growth in assay [13] was 24.2%; in [14], 69.9%; in assay [15] it was 59.1%; in assay [16], 48.5%; in [17] it was 71.5%; in [18] it was 12.1%.
